Screens (PubChem BioAssay)
PLC-beta3 inh = blocks human PLC-beta3 enzyme activity; Q01970; Purified PLC-beta3, fluorogenic substrate, fluorescence; inhibition, % at 12.2 µM; actives 0.18% (n = 370,000); AID 720704; in the data active = inhibition above about 11%
LEDGF integ inh = blocks HIV-1 LEDGF/p75-dependent DNA integration | TR-FRET IN-LEDGF/p75 DNA integration, Eu/Cy5 | AID 743269 | actives 0.64% (n = 370,000) | inhibition, % at 3.7 µM;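 active = inhibition above the screen-wide mean plus 3 SD, cut at about 13% in these data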;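 note: signal is the Cy5 over europium emission ratio at 671 and 618 nm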
MBD2 DNA inh = blocks human MBD2 binding to methylated DNA; Q9UBB5; TR-FRET, MBD2 binding to methylated oligonucleotide; inhibition, % at 4.4 µM; actives 0.31% (n = 370,000); AID 686964; in the data active = inhibition above about 13%
UHRF1 binding = human UHRF1 methylated DNA binding inhibitors; Q96T88; UHRF1 binding to methylated oligo, TR-FRET; inhibition, % at 4.4 µM; actives 0.75% (n = 370,000); AID 687016; in the data active = inhibition above about 21%;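 note: UHRF1 SRA domain binding a hemimethylated CpG hairpin DNA probe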
Target sequence (Q96T88 whole entry, looked up, the tested form may be a part): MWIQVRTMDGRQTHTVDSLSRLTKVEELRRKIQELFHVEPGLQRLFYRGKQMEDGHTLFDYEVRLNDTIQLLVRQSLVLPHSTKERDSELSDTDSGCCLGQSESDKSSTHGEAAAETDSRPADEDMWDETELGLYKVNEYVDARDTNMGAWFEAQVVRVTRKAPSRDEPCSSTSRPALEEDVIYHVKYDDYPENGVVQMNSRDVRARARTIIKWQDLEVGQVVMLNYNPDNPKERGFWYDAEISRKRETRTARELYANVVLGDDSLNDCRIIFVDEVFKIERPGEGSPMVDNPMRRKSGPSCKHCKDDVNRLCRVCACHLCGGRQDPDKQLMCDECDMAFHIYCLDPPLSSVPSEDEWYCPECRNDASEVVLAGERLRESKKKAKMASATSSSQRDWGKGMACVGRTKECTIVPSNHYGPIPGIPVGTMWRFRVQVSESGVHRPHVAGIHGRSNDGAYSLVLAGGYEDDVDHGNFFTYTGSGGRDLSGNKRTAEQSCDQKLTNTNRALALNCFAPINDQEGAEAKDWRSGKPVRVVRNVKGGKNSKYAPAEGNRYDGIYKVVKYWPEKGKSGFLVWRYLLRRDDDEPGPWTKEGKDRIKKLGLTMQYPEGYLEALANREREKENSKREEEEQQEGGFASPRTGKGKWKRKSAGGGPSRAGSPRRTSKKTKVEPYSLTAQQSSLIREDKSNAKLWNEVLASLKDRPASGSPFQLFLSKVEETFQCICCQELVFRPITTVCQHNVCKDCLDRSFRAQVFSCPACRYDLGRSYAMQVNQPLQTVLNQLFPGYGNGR
PLCg1 inh = PLC-gamma1 (human) inhibition, primary screen; P19174; purified PLC-gamma1, fluorogenic substrate, fluorescence; actives 0.84% (n = 370,000); inhibition, % at 12.2 µM; in the data active = inhibition above about 9.5%
Each line names hits and unclear results; the compound was inactive in the other large screens. Only some compounds are listed: those with a hit (about 2.3% of all), similar ones and a draw of the others.

O=c1[nH][nH]c2c1[C@@H](c1ccc(F)cc1)O[C@H](CCc1ccccc1)C2	UHRF1 binding 29
COc1ccc(NC(=O)COC(=O)CCc2ccc(S(=O)(=O)N3CCOCC3)cc2)cc1Cl	UHRF1 binding 95
O=C(Nc1cnn(Cc2ccc(F)cc2)c1)c1cnccn1	none
CCOc1ccccc1C1NC(=O)NC(C)=C1C(=O)OC1CCCCC1 (configuration not stated)	UHRF1 binding 81
COc1cccc(N2CCN(C(=O)C3CCN(S(=O)(=O)c4ccc5c(c4)oc(=O)n5C)CC3)CC2)c1	none
COc1ccc(/C=C2/CN(Cc3ccc(OC)cc3OC)C3=N[C@H](c4ccccc4)CC(=O)N32)cc1	none
Cc1cc(C)cc(Cn2cc(CN3CC(N4CCN(C)CC4)CS3(=O)=O)nn2)c1 (configuration not stated)	UHRF1 binding 24
COc1cccc2c1C(=O)c1c(O)c3c(c(O)c1C2=O)C[C@@](O)(C(=O)CO)C[C@@H]3O[C@H]1C[C@H](N)[C@H](O)[C@H](C)O1	MBD2 DNA inh 110, UHRF1 binding 94
CC(=O)N1CCOc2cc(S(=O)(=O)NC(C)c3ccccc3)c(Cl)cc21 (configuration not stated)	UHRF1 binding 30
O=C(Nc1ccc2cn[nH]c2c1)c1ccccc1F	none
COc1ccccc1NC(=O)CSc1nc(O)c(Cc2ccccc2)c(=O)[nH]1	none
CCCCCC(=O)NC1CCCCN(Cc2ccc(C)cc2)C1=O (configuration not stated)	none
C=Cc1ccc(N=Cc2c(O)ccc3ccccc23)cc1	none
Cc1ccc(S(=O)(=O)Nc2ccc3c(c2)CCC3)cc1	none
CC1(C)Cc2c(ccc3ccccc23)C(=O)N1	none
Cc1cc(NC(=O)C2CCCCC2)ncc1NC(=O)c1ccccn1	none
O=c1cc(OCc2ccccc2)cc[nH]1	LEDGF integ inh 23.8
CC1(NC(=O)Nc2ccccc2)CCS(=O)(=O)C1 (configuration not stated)	none
CN1CCN(c2ccc(NC(=O)c3ccc(-c4ccccc4F)o3)cc2)CC1	UHRF1 binding 37
CCCCCCN1CCN(C2CN(Cc3cn(Cc4cc(C)cc(C)c4)nn3)S(=O)(=O)C2)CC1 (configuration not stated)	UHRF1 binding 23
O=C1C=C(Nc2ccc(O)cc2)CC(c2ccco2)C1 (configuration not stated)	none
O=C1/C(=C/c2cccnc2)CC/C1=C\c1cccnc1	UHRF1 binding 40
Cn1c2c(c(=O)n(C)c1=O)C(c1ccc(C(F)(F)F)cc1)CC(=O)N2 (configuration not stated)	UHRF1 binding 31
CC1=C(C(=O)N(C)C)CC(CC(=O)NCCCN(C)C)C(=O)N1CCC1=CCCCC1 (configuration not stated)	UHRF1 binding 21
CCc1nnc(N/N=C/c2c(C)[nH]c3ccccc23)n1N	LEDGF integ inh 68, PLCg1 inh 10
CC(=O)Nc1ccc(S(=O)(=O)NCCSc2ccccn2)cc1	UHRF1 binding 21
COc1cccc(N2CCN(CC(=O)NCc3ccc(Cl)cc3)CC2)c1	none
CCOC(=O)c1nn(-c2ccccc2)c(=O)c2c(N)scc12	none
COc1ccccc1N1CCN(S(=O)(=O)c2cccs2)CC1	UHRF1 binding 39
Cc1ccc2nc(-c3ccc(Cl)cc3)c(CC3CCCCC3)n2c1	UHRF1 binding 21
Cc1c(C(Nc2ccccn2)c2ccccc2)c(=O)n(-c2ccccc2)n1C (configuration not stated)	UHRF1 binding 22
CC(C)C[C@@H](CSc1ccccc1)N1CCN(C)CCC1=O	PLCg1 inh 9.7
O=C1C(NC(=O)N2c3ccccc3C=Cc3ccccc32)CCCCN1Cc1ccc(Cl)cc1 (configuration not stated)	UHRF1 binding 27
O=C(CSc1ccc2nnc(CCNC(=O)c3ccccc3)n2n1)NCc1ccco1	none
CC(=O)N(Cc1ccccc1)c1ccc(C(=O)O)cc1	PLCg1 inh 9.7
C=CCn1c(N)c(C(=O)NCC2CCCO2)c2nc3ccccc3nc21 (configuration not stated)	none
COCc1ccc(C(=O)N2CCCC(Nc3ccc4c(c3)OCCO4)C2)o1 (configuration not stated)	UHRF1 binding 20.8
Cc1cc(NC(=O)CCC(=O)N(CC(=O)NCC2CCCO2)c2cccc(F)c2)no1 (configuration not stated)	LEDGF integ inh 41
O=C(O)Cn1nnnc1SCC(=O)Nc1ccccc1F	UHRF1 binding 26
Cc1ccc(N2CC(C(=O)NCc3cccnc3)CC2=O)cc1 (configuration not stated)	none
Nc1cccc2cc(S(=O)(=O)O)ccc12	LEDGF integ inh 39.2, UHRF1 binding 46.5
Cc1cc(Cl)ccc1OCC(=O)OCC(=O)NCCNC(=O)COC(=O)COc1ccc(Cl)cc1C	LEDGF integ inh 20
Cn1c(=O)n(Cc2ccc(Br)cc2)c2ccccc21	UHRF1 binding 23
CC(C)CN(CC(C)C)S(=O)(=O)c1cc([N+](=O)[O-])ccc1N1CCCCCC1	none
Cc1cc(N2CCN(C(c3ccnc4ccccc34)c3nnnn3-c3c(C)cccc3C)CC2)c2ccccc2n1 (configuration not stated)	UHRF1 binding 24
CC(C)(C)OC(=O)N1CCC(CNC(=O)c2ccc(F)cc2F)CC1	UHRF1 binding 23
O=C(NCc1cccnc1)c1cccs1	UHRF1 binding 22.3
Cn1ccnc1C(=O)c1cc(SCC(=O)NCc2ccccc2)nc2ccccc12	UHRF1 binding 26
COc1ccc(OC[C@@H](O)CN2CCC(C(O)(c3ccccc3)c3ccccc3)CC2)cc1	none
Cc1ccc(-c2nnc(SCC(=O)NC3CC3)n2N)cc1	none
Cc1ccc(S(=O)(=O)Cc2ccc(C(=O)O)o2)cc1	UHRF1 binding 21.7
CCOC(=O)[C@@]12CCC3=C1N(CCC3)C(=O)[C@H](CC(=O)NCCC(C)C)C2	none
Cc1nc2ccc(S(=O)(=O)NCC(=O)N(C)Cc3ccccc3Cl)cc2s1	none
COc1cccc2c1C(=O)c1c(O)c3c(c(O)c1C2=O)C[C@@](O)(C(=O)CO)C[C@@H]3OC1CC(N)C(O)C(C)O1 (some centres not stated)	MBD2 DNA inh 112, UHRF1 binding 95
Cc1cc(NC(=O)CSc2nc(CC(C)(C)C)nc3c2c(=O)n(C)c(=O)n3C)no1	UHRF1 binding 22
CC(=O)c1ccc(NC(=O)c2noc3c2CCC3)cc1	none
CCN(CC)C(=O)Cn1nc(Cc2ccncc2)c2ccccc2c1=O	none
Cc1cc(C)cc(N(CC(=O)NC2CCCCCC2)S(=O)(=O)c2c(C)[nH]c(=O)[nH]c2=O)c1	none
O=C1CCCN1CC1CCCN(Cc2nc(COc3ccccc3)no2)C1 (configuration not stated)	UHRF1 binding 23
